We go through 40 compounds from PubChem BioAssay (NCI).

“And” between values parts separate entries of the source, which are not always exact repeats. Equal entries are not always repeated. This is part of a sample that, as a whole, favours compounds with a hit. Of some 79,000 tested, about 15% had one in any assay. A number with no mark means an inactive call. The source made the active and inactive calls. Rule as the data show it: active = growth inhibition above about 70%; inactive = the rest.

The experiment in a line: NCI Yeast Anticancer Drug Screen. Data for the rad50 strain (AID 155).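 Also: 0% = growth of vehicle-only cultures of the same strain.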 As to conditions: S. cerevisiae rad50 strain growth inhibition, hits give high values; at 50.0 µM unless noted. In short, it runs like this: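 A DNA repair-deficient yeast mutant serves as the test organism; compound-induced growth inhibition is calculated against vehicle-treated cells.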
As to `COc1cc2c(cc1OC)C(=O)/C(=C/c1cc(OC)c(OC)c(OC)c1)C2`, the growth inhibition was -33.8%. With `O=C1NN(C(=O)c2ccccc2)C(c2ccccc2[N+](=O)[O-])c2c1c1ccccc1n2C(=O)c1ccccc1` (stereo not given), the growth inhibition was 28.9%. On to `O=C(O)C1C2CC=CCC21` (stereo not given), for which the growth inhibition is 13.4%. Regarding `Cc1cc(N(CCC#N)CCC#N)ccc1/C=C1/CN(N2C(=O)/C(=C/c3ccc(N(CCC#N)CCC#N)cc3C)N=C2c2ccccc2)C(c2ccccc2)=N1`, the growth inhibition is -2.7%. The result for `N#CC(C(=O)CCC(=O)C(C#N)c1ccccc1)c1ccccc1` (stereo not given) reads -26.4%. For `CCCC(C)C(C(=O)OCC)C(=O)OCC` (stereo not given) the value was 2.6% and -5.35%; for `NNc1nc(NCc2ccco2)c2[nH]cnc2n1`, -10%.

Regarding `Cc1ccc(/C=C2\NC(=S)NC2=O)cc1`, the growth inhibition was -0.15%. The result for `COc1ccc(-c2nnc(N)s2)cc1OC` reads 16.4%; that for `Cc1c2noc1CCCCCCCCCCC2`, 18.9%. For `O=C(Cc1ccccc1)N/N=C(/c1nc2ccc([N+](=O)[O-])cc2[nH]c1=O)C(O)c1ccccc1Cl` (stereo not given) the value was 0.8%. The result for `CC(C)N1C(=O)NC2C1NC(=O)N2C(C)C` (stereo not given) (tested in a mixture with another compound) reads -14.8%; that for `Cn1cnc2nc(Cl)nc(N)c21`, 0%. As for `COc1cccc2c(SC)c(C)[nH]c12`, the growth inhibition was 14.9%. For the compound `CCC(CC)C(O)C(C)C(C)O` (stereo not given), the growth inhibition is 1.3%. For `N#CC1(C(=O)c2ccccc2)C=Cc2ccccc2N1C(=O)c1ccccc1` (stereo not given) the value was -6.85%. For `Cc1[nH]c(N)nc(=S)c1CCCNc1ccccc1` the value was 6.45%. Regarding `CCCCCCCCCC(=O)N=C(C(N)=O)C(N)=O`, the growth inhibition was -13.2%. For `CCOC(=O)c1cnc2c(cnn2CC)c1NCC(C)C` the value was -3.15%.

On to `O=C(O)c1ccccc1-c1ccccc1`, for which the growth inhibition was -19.2%. For `O=c1c2ccc(Cl)cc2nc2nc(-c3ccccc3)c3cc(Cl)ccc3n12` the value was 57.6%. For the compound `O=C(O)c1c(O)cc(=O)oc1-c1ccc(Cl)cc1`, the growth inhibition is 10.8%. For `CC(C)(C)SC(=S)SCC(=O)c1ccc(F)cc1` the value was 4.35%; for `COc1ccc(C2=C(c3ccccc3)C(=O)C3(c4ccccc4)CC23c2ccc(OC)cc2)cc1` (stereo not given), -1.25%; for `Cc1nccn1C(/C(=N/O)c1ccccc1)c1ccccc1` (stereo not given), -0.55%.

As to `CN(C)CC(O)(C(=O)c1ccccc1)c1ccccc1` (stereo not given), the growth inhibition was -4.35%. For `N#CC1CCC[N-]C1.N#CC1CCC[N-]C1.[Cl][Pt+2][Cl]` (stereo not given), the growth inhibition was 50.6%. For `CCCCCCCCCCCCCCCCCCOc1ccccn1` the value was -9.8%; for `O=c1c2cc3c(=O)n4c(cc(-c5ccccc5)c5cc(Cl)ccc54)nc3cc2nc2cc(-c3ccccc3)c3cc(Cl)ccc3n12`, 14.2%. As to `COC(=O)CCC(C)C1CCC2(C)C3=C(C(=O)CC12C)C1(C)CCC(O)C(C)(C)C1=C(O)C3` (stereo not given), the growth inhibition was 81.7% (active). The result for `O=c1oc(=O)c2cc3c(=O)oc(=O)c3cc12` reads -21.4%.

Regarding `COc1cc2c(cc1OC)[C@H](c1cc(OC)c3c(c1)OCO3)[C@H]1C(=O)OCC1C2` (stereo not given in full), the growth inhibition was 11.4%. The result for `Nc1ccc(Cc2cc([N+](=O)[O-])cc([N+](=O)[O-])c2)cc1` reads 3.15%. For the compound `COC(=O)C(=O)C(C(=O)C=C(C)C)C(=O)C(=O)Nc1ccc(C)cc1C` (stereo not given), the growth inhibition is -4.9%.

Consider `O=C(O)C1CC(=O)N(Cc2ccccc2)C1` (stereo not given), for which the growth inhibition is 32.8%. The result for `CC(C)(C)c1ccncc1` reads 8.45%; that for `CCSC1C(O)C(CO)OC1n1cnc2c(=S)nc[nH]c21` (stereo not given), -3.65%.

Consider `C1CSCCSS[C@@H]2CCCCC2SC1` (stereo not given in full), for which the growth inhibition is -12.8%.

Consider `Cc1cc(N)c(N)cc1C`, for which the growth inhibition is 45.1%. The result for `O=C(O)C1Cc2c([nH]c3ccccc23)CN1` (stereo not given) reads 8.45%.
